Compounds with a hit are over-represented: about 21% of the library has one in this group of screens.
Cycloheximide cs: affects cycloheximide protein synthesis inhibition readout, counter-screen; cell reporter, cycloheximide protein synthesis inhibition counterscreen; max response, %; 300,000 compounds, 12% hits; AID 2314; in the data active = max response mostly above about 13%, no sharp cut-off; inactive = mostly below about 14%; note: read at 38.3 µM for the half of the compounds with a filed dose
Pf growth 48h: P. falciparum growth inhibition at 48 hours (one generation). P. falciparum luciferase growth in erythrocytes, 48 h. Potency, µM (series often up to 28.7 µM), actives largely listed as inhibitors. 310,000 compounds, 5.9% hits
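Here the parasites carry a stable luciferase gene and grow inside erythrocytes in Albumax-based RPMI medium with compound for one erythrocytic cycle. Activity is scored as loss of luminescent signal.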
Pf growth 96h: inhibits malaria parasite growth, 96 h | P. falciparum luciferase reporter growth, 96 h | Potency, µM (series often up to 28.7 µM), actives largely listed as inhibitors | 320,000 compounds, 6.9% hits | AID 504834
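P. falciparum expressing integrated firefly luciferase grown in erythrocytes (2% hematocrit, 0.05% parasitemia final) with compounds for 96 hours at 37 C, 5% CO2. Growth inhibition read as loss of luminescence after adding luciferase detection reagent.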
Shiga toxin inh: inhibitors of Shiga toxin in Vero cells; AID 2315; 290,000 compounds, 9.2% hits; inhibition, % at 38.7 µM; Vero cells, Shiga toxin protein synthesis inhibition reporter; in the data active = inhibition mostly above about 28%, no sharp cut-off; inactive = mostly below about 43%
Of the large screens only hits and unclear results are named; the others gave an inactive call. Unless noted, calls come from the whole dose curve; as a rule, active = well fitted inhibition curve with a large enough effect; inconclusive = small, poorly fitted or top-dose-only effect, or another doubt; inactive = no such curve, though single readings can be large or run the other way.

O=C(Nc1nccs1)c1ccc(-c2ccc([N+](=O)[O-])cc2)o1	Cycloheximide cs 25.6, Shiga toxin inh 120.0
Cc1cccc(NC(=O)CCSc2nncn2C)c1	none
COc1ccc(-c2cc3cc(OC)c(OC)cc3c(C)n2)cc1C	Pf growth 48h inconclusive, Pf growth 96h 10µM
OC[C@@H]1O[C@H](O)[C@H](O)[C@@H](O)[C@@H]1O	none (no result: Pf growth 48h, Pf growth 96h)
O=C(c1ccco1)N1CCN(c2ccc([N+](=O)[O-])cc2F)CC1	Cycloheximide cs 13, Shiga toxin inh 40
O=C(CCC1CCCN(C(=O)c2cccc(F)c2)C1)N1CCN(c2ccccn2)CC1 (stereo not given)	none
OCCCNCc1cccc2ccccc12	none
O=C(Oc1cccc(F)c1)c1ccc2c(=O)n3c(nc2c1)CCC3	none (no result: Cycloheximide cs, Shiga toxin inh)
O=c1[nH]c2cc([N+](=O)[O-])cc([N+](=O)[O-])c2[nH]c1=O	none (no result: Pf growth 48h, Pf growth 96h)
CCOc1ccc(CCNC(=O)CCCn2c(=O)c3cccn3c3cccnc32)cc1OCC	Pf growth 48h inconclusive
COc1ccccc1Nc1n[nH]c(=S)s1	none
O=C(CSc1nccc(=O)[nH]1)Nc1ccc2c(c1)OCCO2	Cycloheximide cs 41.6, Shiga toxin inh 154.6
O=C(c1cccc(F)c1)N1CCC(c2nc3ccccc3s2)CC1	Pf growth 96h 4.1µM
COc1ccccc1C(CNC(=O)C(C)(C)Oc1ccc(Cl)cc1)N1CCCC1 (stereo not given)	Pf growth 48h 13.1µM, Pf growth 96h inconclusive (no result: Cycloheximide cs, Shiga toxin inh)
O=C(O)C1C2CCC(O2)C1C(=O)Nc1ccc(O)cc1 (stereo not given)	none
C=CCNC(=O)c1cnn(-c2ccccc2)c1-c1ccccc1	Pf growth 96h inconclusive
O=C(N/N=C/C1CC2CCC1C2)c1ccc2c(c1)OCO2 (stereo not given)	Cycloheximide cs 41, Shiga toxin inh 39
Clc1nnc(N/N=C/c2ccccc2)c2ccccc12	Cycloheximide cs 47.0 (no result: Pf growth 48h)
Cc1cnn(C(=O)c2ccccc2Br)c1	none
COC(=O)c1ccc(-c2ccc(/C=N/N3C(=O)C4C5C=CC(CC5)C4C3=O)o2)cc1 (stereo not given)	Cycloheximide cs 34.5
COc1ccc(CCNC(=O)CSc2nc(=O)[nH]c3c2CCC3)cc1OC	Pf growth 48h inconclusive (no result: Cycloheximide cs, Shiga toxin inh)
Cc1occc1C(=O)Nc1cccc(C(F)(F)F)c1	none
CN(CCOc1ccc(-c2ccn(S(=O)(=O)c3cccc4ccccc34)n2)cc1)c1ccccn1	Pf growth 48h 10µM, Pf growth 96h 9.3µM
CNC(=O)c1c(Cl)cnn1-c1ccc(C)cc1	Cycloheximide cs 21.2, Shiga toxin inh 55.4
CCOC(=O)Nc1ccc(C(=O)c2ccncc2)cc1	Pf growth 96h inconclusive
O=C(CSc1n[nH]c(-c2ccccc2F)n1)Nc1cc(F)ccc1F	Pf growth 96h inconclusive (no result: Cycloheximide cs, Shiga toxin inh)
Cc1cc(=O)c2cc(C(=O)c3ccccc3)ccc2[nH]1	Cycloheximide cs 9.4, Pf growth 48h 13µM, Pf growth 96h inconclusive
CCOC(=O)[C@H]1[C@H]2COc3ccc(Cl)cc3[C@@H]2N2C(=O)c3ccc(F)cc3NC(=O)[C@@]12C	Pf growth 48h 11.7µM, Pf growth 96h inconclusive (no result: Cycloheximide cs, Shiga toxin inh)
CN1C(=O)Cc2cc(S(=O)(=O)Nc3ccc(N4CCOCC4)cc3)ccc21	none
COc1ccc2nc(-c3ccccc3)[nH]c2c1	Cycloheximide cs 56.7, Pf growth 96h 11.7µM, Shiga toxin inh 73.1
CCOC(=O)N1CCN(C(=O)C(=O)c2cn(CC(=O)N3CCCCCC3)c3ccccc23)CC1	Pf growth 48h 12µM, Pf growth 96h 12µM
CC(C(=O)Nc1ccc2c(c1)OCCO2)N1Cc2ccccc2C1=O (stereo not given)	Cycloheximide cs 21.2
CCOC(=O)c1c(C)nc(C)c(C(=O)OCC)c1-c1ccc(OC)cc1	Pf growth 48h inconclusive, Pf growth 96h inconclusive
CNC1=CN(O)C(c2ccccc2)=c2cc(Cl)ccc2=N1	Pf growth 48h 19µM, Pf growth 96h 13.5µM
CCN(CC)CCCN(Cc1cc2cc3c(cc2[nH]c1=O)OCO3)C(=S)Nc1ccccc1	Pf growth 48h inconclusive, Pf growth 96h inconclusive
Fc1ccc(-n2c(-c3ccc4ccccc4n3)n[nH]c2=S)cc1Cl	none
CC(C)CCn1c(CN2CCN(Cc3ccccc3)CC2)nc2c1c(=O)n(C)c(=O)n2C	Pf growth 48h 4.7µM, Pf growth 96h inconclusive
Oc1cc2c(cc1CN1CCN(c3cccc(C(F)(F)F)c3)CC1)CCC2	Pf growth 48h 1.7µM, Pf growth 96h 1.2µM
O=C(O)c1cc(-c2ccc(/C=N/N3C(=O)C4C5C=CC(CC5)C4C3=O)o2)ccc1Cl (stereo not given)	none
O=C/C(=C\Nc1ccccn1)c1nc2ccccc2o1	Cycloheximide cs 27.5, Pf growth 48h inconclusive, Shiga toxin inh active
CC1CCC(NC(=O)c2nc(Cn3ccc([N+](=O)[O-])n3)no2)CC1 (stereo not given)	Pf growth 96h inconclusive
NC(=O)[C@@H]1[C@@H]2C(=O)N(c3ccc(F)cc3)C(=O)[C@@H]2[C@H]2C=Cc3ccccc3N21	Pf growth 48h inconclusive, Pf growth 96h inconclusive
CN1C/C(=C\c2ccc(N3CCOCC3)cc2)C(=O)/C(=C/c2ccc(N3CCOCC3)cc2)C1	Pf growth 48h inconclusive
CCCCCc1nc(-c2nonc2N)no1	none
Fc1ccccc1C1CC(c2ccco2)=Nc2ccccc2S1 (stereo not given)	Cycloheximide cs 49.4, Shiga toxin inh 103.8
CC(=O)c1ccc(NC(=O)c2ccc(C)c(S(=O)(=O)N3CCOCC3)c2)cc1	Pf growth 48h inconclusive
Cc1ccc(NC(=O)C2CCCO2)cc1[N+](=O)[O-] (stereo not given)	Cycloheximide cs 27.6, Pf growth 96h 2.62µM
O=C(CCc1nc2ccccc2c(=O)[nH]1)N1CCN(S(=O)(=O)c2cccc(F)c2)CC1	Pf growth 48h inconclusive
CC(=O)c1ccc(NC(=O)C2CCCO2)cc1 (stereo not given)	Cycloheximide cs 38.4 (no result: Shiga toxin inh)
Cc1cc(Br)ccc1NC(=O)CN(C)C(=O)CN1C(=O)NC(C)(C2CC2)C1=O (stereo not given)	none (no result: Cycloheximide cs, Shiga toxin inh)
O=C(Nc1cccnc1)c1cc2c(ccc3ccccc32)o1	Cycloheximide cs 57.2, Shiga toxin inh 40.4
CC(=O)Cc1nsc(NC(=O)c2ccc(-c3ccc(F)cc3)o2)n1	Cycloheximide cs 15.7, Pf growth 96h inconclusive
COc1ccc(CCNC(=O)CCCn2c(=O)c3cccn3c3cccnc32)c(OC)c1	Pf growth 48h inconclusive, Pf growth 96h 10.4µM
Cc1nc2ccc(C(=O)c3ccccc3)cc2[nH]1	Cycloheximide cs 34, Shiga toxin inh 53
CC(C)N(Cc1ccccc1)C(=O)CN1C(=O)COc2ccc(S(=O)(=O)N3CCCCCC3)cc21	Pf growth 48h 0.828µM
COc1ccc(OCC(=O)Nc2ccc3oc(-c4ccncc4)nc3c2)cc1	none
Clc1ccc(-c2noc(CCCc3ccccc3)n2)cc1	none (no result: Pf growth 48h)
COc1cccc(/C=N/N=C(\N)c2nonc2N)c1O	Cycloheximide cs 35.3, Shiga toxin inh 115.7
COc1ccc(C2CC(c3cccc(Cl)c3)n3nc(N)nc3N2)cc1 (stereo not given)	Pf growth 96h 9.28µM
Cc1nnc(SCC(=O)Nc2nc(-c3ccccc3)cs2)n1N	none
O=C(N/N=C/c1cccc([N+](=O)[O-])c1)c1ccc2c(c1)OCCO2	Cycloheximide cs 43, Shiga toxin inh 62
N#Cc1ccc(CSc2ccc(S(=O)(=O)N3CCCCCC3)cn2)cc1	none (no result: Cycloheximide cs, Shiga toxin inh)
N#C/C(=C\c1cn(-c2ccccc2)nc1-c1cccnc1)c1nnc2n1CCCCC2	Pf growth 96h 8.3µM (no result: Pf growth 48h)
